Test results published in PubChem BioAssay.
The source made the active and inactive calls.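 How the source made its calls, unless noted: active means compounds that lower viability of the colon cancer cells in the luminescence readout, with no numeric limit stated; inactive means the rest.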

What was measured:
[1] = stimulators of insulin release from INS-1E, primary screen, cell-based, 5 mM glucose, NPC library (AID 1117329;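 active means compound raises insulin release from rat beta cells at 5 mM glucose, no numeric limit stated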); details: rat INS-1E insulin secretion, at 10 µM, stronger effect = higher value
[2] = growth inhibition of GSK3B-pretreated HCT116 cells – cell-based, CellTiter-Glo, 0.2 to 20 µM (AID 1117336;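 active means compounds lowering colon cancer cell viability after pretreatment blocking the GSK3B kinase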); details: HCT116 viability after GSK3B inhibitor, at 20 µM, stronger effect = higher value
[3] = inhibition of endothelial tube formation, primary screen, imaging, VEGF stimulated, CD31 staining, tube area, NPC library (AID 1117340;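 active means compound that reduces growth-factor-driven endothelial tube area in a mixed cell culture, no cutoff stated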); details: VEGF-stimulated ADSC/ECFC co-culture, at 10 µM, stronger effect = higher value
[4] = glucagon-like peptide 1 release enhancers, primary assay, NCI-H716 cell line, NPC library (AID 1117341;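 active means compound raises GLP1 secretion from the human gut endocrine cells, with no numeric limit stated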); details: NCI-H716 cells, at 10 µM, stronger effect = higher value
[5] = HCT116 colon cancer cell growth inhibition, primary screen, CellTiter-Glo luminescence, NPC library (AID 1117342;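 active means compounds that lower survival of HCT116 colon cancer cells in the luminescence readout, no numeric limit stated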); details: at 20 µM (top of the series)
[6] = CellTiter-Glo luminescent readout of SW480 viability loss, NPC library primary (AID 1117343); details: CellTiter-Glo luminescence; at 20 µM (top of the series)
[7] = decreased DLD-1 cellular survival, CellTiter-Glo luminescent readout, NPC compound collection, primary HTS (AID 1117346;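 active means compounds that lower survival of DLD-1 colon cancer cells in the luminescence readout, no cutoff given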); details: DLD-1 viability, CellTiter-Glo luminescence; at 20 µM (top of the series)
[8] = target: 6-phosphogluconate dehydrogenase, decarboxylating (Homo sapiens) (UniProt P52209); assay: 6PGD enzyme inhibitors, primary screen, biochemical, human, recombinant enzyme, NADPH absorbance (AID 1159550;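 active means at least 20% inhibition of 6-phosphogluconate dehydrogenase activity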); details: recombinant 6PGD, NADPH absorbance 341 nm; at 10 µM; stronger effect = higher value
[9] = differential killing of epithelial or mesenchymal cells, primary screen, imaging, PC-3E GFP, TEM4-18 mCherry, co-culture (AID 1345086;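 active means compounds killing one labelled cell type while sparing the other, by normalised counts and ratio limits, not self-fluorescent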;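 on all read-outs here: cells exposed to compound for 72 h before imaging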;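 on red/green cell ratio (normalised): normalised mesenchymal count divided by normalised epithelial count so high means epithelial killing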); details: imaging cell counts, at 1 µM; for red/green cell ratio (normalised): actives lie on both sides, counts scaled to control wells, 1 = unselective
[10] = measured here: epithelial PC-3E GFP cell survival
[11] = measured here: mesenchymal TEM4-18 mCherry cell survival

Chain of 6-phosphogluconate dehydrogenase, decarboxylating (Homo sapiens) (P52209 whole entry, looked up): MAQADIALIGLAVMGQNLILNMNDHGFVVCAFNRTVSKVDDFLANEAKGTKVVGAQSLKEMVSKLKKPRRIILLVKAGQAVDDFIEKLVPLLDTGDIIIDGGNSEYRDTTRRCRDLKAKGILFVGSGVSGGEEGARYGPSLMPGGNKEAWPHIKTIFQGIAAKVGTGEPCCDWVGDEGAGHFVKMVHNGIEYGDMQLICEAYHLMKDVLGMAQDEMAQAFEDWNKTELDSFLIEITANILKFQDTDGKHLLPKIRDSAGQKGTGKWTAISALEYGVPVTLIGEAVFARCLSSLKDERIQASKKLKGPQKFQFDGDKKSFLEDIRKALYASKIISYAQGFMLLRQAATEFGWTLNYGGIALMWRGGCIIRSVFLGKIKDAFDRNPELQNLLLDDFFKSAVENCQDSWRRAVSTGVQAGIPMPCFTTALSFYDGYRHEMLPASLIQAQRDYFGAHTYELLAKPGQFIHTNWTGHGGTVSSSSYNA

Row | SMILES | insulin secretion stimulation [1] | viability decrease [2] | tube area decrease [3] | GLP1 secretion stimulation [4] | inhibition of viability [5] | viability decrease (inhibition) [6] | viability decrease (inhibition) [7] | inhibition [8] | red/green cell ratio (normalised) [9] | normalised cell number [9, 10] | normalised cell number [9, 11]
1 | CC(N)C(=O)OC(C)(C)Cc1ccc(Cl)cc1 (stereo not given) | 4.8% (inactive) | 7.1% (inactive) | -6.7% (inactive) | 5.8% (inactive) | 50% (active) | 13.1% (inactive) | 20.6% (inactive) | -7.62% (inactive) | 1.21 (inactive) | 0.96 | 1.16
2 | CC1(C)S[C@@H]2[C@H](NC(=O)C(C(=O)O)c3ccccc3)C(=O)N2[C@H]1C(=O)O (stereo not given in full) | -0.6% (inactive) | -17.4% (inactive) | -10.8% (inactive) | -0.3% (inactive) | -4.4% (inactive) | -13% (inactive) | -17.8% (inactive) | -9.55% (inactive) | 1.24 (inactive) | 0.99 | 1.23
3 | CCCCCCCCCCCCCCCCOP(=O)([O-])OCC[N+](C)(C)C | 0% (inactive) | 100% (active) | 12.2% (inactive) | 2.7% (inactive) | 100% (active) | 120% (active) | 103% (active) | 17% (inactive) | 0.8 (inactive) | 1.32 | 1.06
4 | Cc1[nH]c(C)c(Cl)c(=O)c1Cl | -1.1% (inactive) | 10.2% (inactive) | -15.3% (inactive) | 0.1% (inactive) | 6.55% (inactive) | 29% (inactive) | 11.2% (inactive) | -15% (inactive) | 0.99 (inactive) | 1 | 0.99
5 | COc1ccc(NS(=O)(=O)c2ccc(N)cc2)nn1 | 0.2% (inactive) | -9.5% (inactive) | 14% (inactive) | 0.3% (inactive) | -7.97% (inactive) | 2.4% (inactive) | -8.6% (inactive) | -7.32% (inactive) | 1.05 (inactive) | 0.94 | 0.98
6 | NC(Cc1ccc(Cl)cc1)C(=O)O (stereo not given) | -1.3% (inactive) | -0.7% (inactive) | -8.9% (inactive) | 0.5% (inactive) | -7.8% (inactive) | 13.2% (inactive) | -6.55% (inactive) | 5.29% (inactive) | 1.13 (inactive) | 0.99 | 1.12
7 | COc1cc(NS(=O)(=O)c2ccc(N)cc2)ncn1 | 4.3% (inactive) | 16.8% (inactive) | 1.4% (inactive) | -4.1% (inactive) | 3.43% (inactive) | -10.6% (inactive) | 3.8% (inactive) | -1.56% (inactive) | 1.16 (inactive) | 0.74 | 0.86
8 | Cc1ccc2c(Cl)cc(Cl)c(O)c2n1 | -0.8% (inactive) | -3.9% (inactive) | 9.4% (inactive) | 2% (inactive) | 2.45% (inactive) | 14.8% (inactive) | 3.5% (inactive) | 6.51% (inactive) | 0.8 (inactive) | 1.22 | 0.98
9 | COc1ccc2cc1Oc1ccc(cc1)C[C@H]1c3c(cc4c(c3Oc3cc5c(cc3OC)CCN(C)[C@@H]5C2)OCO4)CCN1C | 5.5% (inactive) | 98.1% (active) | 108% (active) | 1.9% (inactive) | 102% (active) | 123% (active) | 87.3% (active) | -1.33% (inactive) | 0.85 (inactive) | 0.93 | 0.78
10 | COc1ccc(C2C(=O)c3ccccc3C2=O)cc1 | 0.7% (inactive) | 48.4% (inactive) | -33.4% (inactive) | -6% (inactive) | 35.2% (inactive) | 22.1% (inactive) | 11% (inactive) | -16% (inactive) | 0.84 (inactive) | 1.14 | 0.96
11 | CCCCC(CC)CN1CN(CC(CC)CCCC)CC(C)(N)C1 (stereo not given) | 6.1% (inactive) | 79.6% (active) | 16% (inactive) | 53.9% (active) | 102% (active) | 145% (active) | 105% (active) | -10.4% (inactive) | 1.02 (inactive) | 0.84 | 0.85
12 | Oc1c(I)cc(I)c2cccnc12 | 0.55% (inactive) | 102% (active) | 108% (active) | -3.1% (inactive) | 89.9% (active) | 147% (active) | 96.2% (active) | -4.02% (inactive) | 1.31 (inactive) | 1.01 | 1.32
13 | NC(N)=NS(=O)(=O)c1ccc(N)cc1 | -1.4% (inactive) | 7.4% (inactive) | -2.9% (inactive) | 0.9% (inactive) | -10.1% (inactive) | 54.6% (active) | 5.6% (inactive) | -6% (inactive) | 1.03 (inactive) | 0.95 | 0.98
14 | CC(C(=O)O)c1ccc2c(c1)[nH]c1ccc(Cl)cc12 (stereo not given) | 0.1% (inactive) | 6.1% (inactive) | 17.9% (inactive) | 4.6% (inactive) | 1.67% (inactive) | 36% (inactive) | 14.1% (inactive) | -6.34% (inactive) | 1.13 (inactive) | 1.37 | 1.54
15 | CCOC(=O)NNc1nncc2ccccc12 | 3.7% (inactive) | 0.3% (inactive) | -6.6% (inactive) | -0.3% (inactive) | -0.97% (inactive) | 9.4% (inactive) | 6.7% (inactive) | -20.7% (inactive) | 0.96 (inactive) | 0.94 | 0.9
